Rows were chosen to be rich in hits. Some 19% of all compounds tested hit in one or more screens of this group.
TDP1 cell CPT: DT40-hTDP1 cell growth loss with CPT; chicken DT40 Tdp1-/-;hTDP1 cells + 20 nM CPT, ATP luminescence, 48 h; Potency, µM (top dose mostly 46.2 µM), for inactives: top-dose activity change, negative = growth inhibition, usual class: inhibitors; 420,000 compounds, 12% hits; AID 686979; also: nearly all actives have a fitted effect of over 55% in size
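Chicken DT40 Tdp1-/- cells complemented with human TDP1, 400 cells/well, exposed to compounds plus 20 nM camptothecin for at least 48 h at 37 C; viability read as ATP content by CellTiter-Glo luminescence.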
KB-V1 cytotox: kills drug-selected multidrug resistant KB-V1 cells | KB-V1 MDR cells viability, CellTiter-Glo, 72 h | Potency, µM (highest dose often 46.1 µM), most hits filed as cytotoxic | 400,000 compounds, 3.4% hits; also: nearly all actives have a fitted effect of over 60% in size
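Compound-treated KB-V1 multidrug-resistant cells, 72 h, 37 degrees C; viability by CellTiter-Glo. Fitted qHTS curves give the values.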
HT1080 IDH1KD tx: kills HT-1080 cells with IDH1 knockdown | HT-1080 IDH1 knockdown viability, ATP luminescence, 48 h | 360,000 compounds, 2% hits | Potency, µM (doses to about 46.1 µM), for the others: at the highest dose activity, negative = toxicity, actives largely listed as cytotoxic;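 also: 0% = DMSO wells and -100% = cell-free medium wells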
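After a 2 h attachment period, IDH1KD HT-1080 cells took pin-transferred compound for 48 h at 37 °C; ATP-based luminescence after 10 min room-temperature reagent incubation reported viability.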
DT40 TDP1 no CPT: qHTS for Inhibitors of human tyrosyl-DNA phosphodiesterase 1 (TDP1): qHTS in cells in absence of CPT | 420,000 compounds, 15% hits | Potency, µM (series often up to 46.2 µM), inactives show at the highest dose activity change, negative = growth inhibition, most hits filed as inhibitors | DT40 Tdp1-/- hTDP1 cells, no CPT, ATP luminescence, 48 h; also: nearly all actives have a fitted effect of over 55% in size
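Luminescent ATP content (CellTiter-Glo) served as the growth readout. Knockout chicken DT40 cells expressing human TDP1 were exposed to compounds without camptothecin for a minimum 48 hr at 37 °C.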
KB-3-1 tox: kills parental KB-3-1 adenocarcinoma cells; KB-3-1 viability, CellTiter-Glo ATP luminescence, 72 h; Potency, µM (highest dose often 46.1 µM), most hits filed as cytotoxic; 400,000 compounds, 1.4% hits; AID 1347075; also: nearly all actives have a fitted effect of over 60% in size
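Using CellTiter-Glo luminescence, growth of non-resistant KB-3-1 adenocarcinoma cells is assessed 72 h after pin-tool compound addition at 37 °C. Normalized responses across the concentration series yield fitted curves.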
HT1080NT lethal: kills 2HG-producing HT-1080-NT fibrosarcoma cells. HT-1080-NT fibrosarcoma viability, CellTiter-Glo ATP luminescence, 48 h. 360,000 compounds, 1.6% hits. Potency, µM (top dose mostly 46.1 µM), without a hit: at the top dose activity, negative = less viability, usual class: cytotoxic;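 also: NT is the 2HG producing partner of a matched IDH1 knockdown line; 0% = DMSO-treated cells and -100% = media-only wells without cells; nearly all actives have a fitted effect of over 55% in size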
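Fibrosarcoma NT cells, 750 per well in 5% FBS RPMI, were exposed to compound for 48 hours. Viability: CellTiter-Glo luminescence.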
Starred values were filed as active, the others as inactive; i = inactive; ? = inconclusive; · = no result shown; [ ] = dose if it differs, or a comment. Calls follow the shape of the dose curve; as a rule, active = well fitted curve in the direction sought with a large enough effect; inconclusive = small, poorly fitted or top-dose-only effect, or another doubt; inactive = no such curve, though single readings can be large; an effect the other way counts as inactive or inconclusive. Unless noted, % is scaled to controls: 0 for no effect and ±100 for the full control effect; potency is read from the fitted curve at half-maximal effect.

SMILES	TDP1 cell CPT	KB-V1 cytotox	HT1080 IDH1KD tx	DT40 TDP1 no CPT	KB-3-1 tox	HT1080NT lethal
Cc1ccc(S(=O)(=O)N2CCCCC2CCNC(=O)C(=O)NCc2ccco2)cc1 (stereo not given)	13µM*	?	13µM*	7.31µM*	?	?
O=C(Nc1ccc(S(=O)(=O)NC2=NCCCCC2)cc1)c1ccc(Cl)c([N+](=O)[O-])c1	?	i	-24.9%	23.1µM*	i	?
O=C(CC1(O)C(=O)N(CCc2ccccc2)c2ccccc21)c1ccccn1 (stereo not given)	2.59µM*	i	24.6%	5.17µM*	i	15.1%
Cn1c(SCC2CCCO2)nnc1C1CCN(Cc2ccco2)CC1 (stereo not given)	16.1%	·	·	-5.0%	·	·
COc1ccc(-c2c(N)n[nH]c2C)cc1OC	7.7%	i	2.2%	14.6%	i	18.5%
CCOC(=O)CCC(=O)Nc1ncnc2c1C(c1ccccc1)c1c(ccc3ccccc13)O2 (stereo not given)	·	i	·	·	?	·
CCOC(=O)c1sc2nc(CC(=O)OC)nc(N3CCN(c4ccccn4)CC3)c2c1C	23.1µM*	i	0.0%	18.4µM*	i	?
Cc1ccc(OCC(=O)N/N=C\c2ccc(-c3cccc(C(=O)O)c3)o2)c(C)c1	-9.1%	i	1.1%	-19.5%	i	3.7%
CCc1ccccc1N(CC(=O)NC(C)C)C(=O)CCC(=O)Nc1nccs1	-20.0%	?	0.5%	-2.5%	i	5.9%
CC1CC(CC(=O)Nc2nc(-c3ccccc3)cs2)C(=O)O1 (stereo not given)	1.2%	?	7.5%	?	i	0.3%
COc1ccc(OC)c(CNC(=O)CCCn2nc(C)c3c(C)n(-c4ccc(C)cc4)nc3c2=O)c1	23.1µM*	·	·	20.6µM*	·	·
NC(=O)CCCCC1CCSS1 (stereo not given)	6.6%	·	·	-2.6%	·	·
Brc1ccccc1OCCCCCN1CCOCC1	1.8%	?	-0.2%	?	i	-20.2%
COc1cccc2cc(C(=O)OCC(=O)NCc3ccc4c(c3)OCO4)c(=O)oc12	-6.8%	i	0.2%	-0.3%	i	-1.8%
O=C(Nc1ncnc2c1C(c1ccccc1)c1c(ccc3ccccc13)O2)c1ccccc1 (stereo not given)	·	?	·	·	13µM*	·
COc1ccc(OC)c(CNCc2c(C(=O)O)n(Cc3ccccc3)c3cc(OC)ccc23)c1	?	i	·	?	i	·
CC(=O)c1cccc(NC(=O)COC(=O)COc2c(Cl)cc(Cl)c3ccc(C)nc23)c1	-17.5%	i	1.4%	?	i	4.2%
COc1ccc(C(C)C)cc1S(=O)(=O)n1cnc(C)c1	16.4µM*	i	?	23.1µM*	i	?
Cc1cc2c(c(C)c1CCO[C@@H]1O[C@H](CO)[C@@H](O)[C@H](O)[C@H]1O)C(=O)[C@@H](C)[C@@H]2O	2.91µM*	i	7.8%	5.17µM*	?	-0.9%
O=[N+]([O-])c1cc(-c2nc(-c3ccccc3)no2)ccc1NC1CCCC1	-23.8%	i	·	-14.4%	i	·
Cc1ccnc(NS(=O)(=O)c2ccc(NC(=O)c3ccc([N+](=O)[O-])s3)cc2)n1	?	i	?	?	14.6µM*	?
CCOc1ccccc1Nc1ccc2cc(S(=O)(=O)N3CCCCC3)ccc2n1	?	?	·	18.4µM*	?	·
COc1cc2nc(CCc3nc4cc(OC)c(OC)cc4[nH]3)[nH]c2cc1OC	5.62µM*	i	·	2µM*	i	·
c1ccc2c(c1)ncn2CCC1CCCCC1	25.9µM*	?	-1.6%	20.6µM*	i	-13.4%
Cc1ccc(OCc2ccc(C(=O)NCc3cccnc3)cc2)cc1C	3.26µM*	?	18.4µM*	5.17µM*	?	?
SMILES	TDP1 cell CPT	KB-V1 cytotox	HT1080 IDH1KD tx	DT40 TDP1 no CPT	KB-3-1 tox	HT1080NT lethal
CN(C)c1ccnc2sc(C(N)=O)c(N)c12	1.64µM*	i	-4.9%	?	i	-0.7%
Cc1ccc(Cn2c(S(=O)(=O)O)nc3ccccc32)cc1	-1.9%	i	9.9%	-4.3%	i	2.0%
FC(F)(F)c1cccc(N2CCN(C(=S)NC3CCCCC3)CC2)c1	?	20.6µM*	?	23.1µM*	?	-26.5%
CCN(CC)C(=O)Cn1c(=O)n(CCC(=O)Nc2ccc(F)cc2)c(=O)c2sccc21	-11.1%	i	16.0%	3.7%	i	8.8%
CN(C)CCCN(C(=O)c1cccs1)c1nc(-c2ccccc2)cs1	?	9.2µM*	?	?	i	?
CC(C)NC(=O)N(C)C[C@@H]1OCc2cnnn2CCCC(=O)N([C@H](C)CO)C[C@@H]1C	-3.2%	i	28.8%	-8.6%	i	6.5%
COc1cc(C)nc(NC(=O)NC(=O)c2ccc(C(F)(F)F)cc2)n1	?	i	11.5%	-1.6%	i	7.2%
CCCNC(=O)c1ccc(-n2c(-c3ccccc3)cc3c2CCCCC3)cc1	18.4µM*	·	·	20.6µM*	·	·
COc1cccc(NC(=O)Nc2ccncc2)c1	-22.8%	i	-0.8%	-22.6%	i	5.9%
Cc1ccc(NC(=O)Nc2ccc(Cl)cc2)c(Br)c1	?	i	?	23.1µM*	i	?
CCc1cccc(CC)c1NC(=S)NCCc1ccc(O)c(O)c1	23.1µM*	?	-8.0%	?	i	-1.2%
COc1ccc(-c2cnc(N)nc2-c2ccc(OCc3ccccc3)cc2O)cc1	?	i	?	?	i	?
Cc1ccc(NC(=O)c2sc3nc(CCl)[nH]c(=O)c3c2C)c(C)c1	14.6µM*	i	?	14.6µM*	i	?
CCOc1ccc(N(CC(=O)NCc2cccc(OC)c2)S(=O)(=O)c2c(C)noc2C)cc1	0.8%	7.31µM*	-1.1%	?	i	-24.7%
Cc1ccc(OCC(=O)N2N=C(c3cccnc3)CC2(O)C(F)(F)F)cc1C (stereo not given)	16.4µM*	i	-13.0%	?	i	-12.1%
COc1ccc(S(=O)(=O)Nc2ccc3c(c2)CCC3)cc1	?	?	?	?	i	?
C[C@@H]1CN([C@@H](C)CO)C(=O)CCCn2nncc2CO[C@@H]1CN(C)S(=O)(=O)c1cccc(C#N)c1	-1.7%	i	-4.1%	-18.1%	i	-1.0%
CN(C)c1ccnc2sc(C(=O)c3ccc(Br)cc3)c(N)c12	-0.1%	i	5.4%	-24.8%	i	19.5%
